High-throughput results as filed in PubChem.
In the library only some 8.5% were active in any assay of this set; here they are far more common.
NPSR antagonist: blocks cAMP signaling of the human neuropeptide S receptor; Q6W5P4; CHO-NPSR cells, cAMP TR-FRET, antagonist mode; Potency, µM (top dose mostly 38.3 µM), for inactives: top-dose activity change, negative = inhibition, hits mostly inhibitors; 1% of 220,000 active; AID 1461; also: potency is read from the fitted curve at half-maximal effect; nearly all actives have a fitted effect of over 50% in size
Target sequence (Q6W5P4 whole entry, looked up): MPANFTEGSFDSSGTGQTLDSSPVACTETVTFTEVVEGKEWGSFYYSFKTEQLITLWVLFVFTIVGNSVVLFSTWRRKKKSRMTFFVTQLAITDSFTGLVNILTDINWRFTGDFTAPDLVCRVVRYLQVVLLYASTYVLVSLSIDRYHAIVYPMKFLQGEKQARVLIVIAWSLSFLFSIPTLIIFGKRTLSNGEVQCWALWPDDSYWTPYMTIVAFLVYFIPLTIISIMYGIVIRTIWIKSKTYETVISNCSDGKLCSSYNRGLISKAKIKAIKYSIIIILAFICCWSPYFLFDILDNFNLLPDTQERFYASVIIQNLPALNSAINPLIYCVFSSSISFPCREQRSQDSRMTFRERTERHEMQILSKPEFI
ALDH1A1 inh: ALDH1A1 (human) enzyme inhibition. Purified ALDH1A1, NADH fluorescence, propionaldehyde substrate. P00352. 7.3% of 220,000 active. Potency, µM (series often up to 75.3 µM), inactives show top-dose activity, negative = inhibition, hits mostly inhibitors; active = well fitted inhibition curve with a large enough effect, not every such curve was filed as active; inconclusive = small, poorly fitted or top-dose-only effect, or another doubt; inactive = no such curve, though single readings can be large or run the other way;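 also: potency is read from the fitted curve at half-maximal effect; plate controls were no enzyme wells and a reference inhibitor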
Sfp PPTase inh: inhibitors of Bacillus subtilis Sfp phosphopantetheinyl transferase. 3.5% of 310,000 active. Potency, µM, for inactives: largest response in the series, negative = inhibition, hits mostly inhibitors. AID 1490. Biochemical Sfp PPTase activity, qHTS;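 also: the enzyme is Sfp with the accession as filed and its product quenches rhodamine fluorescence; potency is read from the fitted curve at half-maximal effect; 0% = enzyme reaction without inhibitor and -100% = no enzyme wells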
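Reaction rates are the 30-min fluorescence difference (ex 525, em 598 nm) in wells containing 15 nM Sfp, 5 uM rhodamine-CoA and 12.5 uM BHQ-2-YbbR at pH 7.6 with 10 mM MgCl2.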
RGS12 GoLoco inh: inhibitors of human Gai1-RGS12 GoLoco interaction (red fluorophore); Gai1:RGS12 GoLoco peptide FP, rhodamine, 10 min; P63096; AID 880; Potency, µM (titrated, usually from 61.6 µM), inactives show at the top dose activity, negative = inhibition, usual class: inhibitors; 0.44% of 230,000 active; active = well fitted inhibition curve with a large enough effect, not every such curve was filed as active; inactive = no such curve, though single readings can be large or run the other way; also: potency is read from the fitted curve at half-maximal effect; nearly all actives have a fitted effect of over 30% in size
Target sequence (P63096 whole entry, looked up): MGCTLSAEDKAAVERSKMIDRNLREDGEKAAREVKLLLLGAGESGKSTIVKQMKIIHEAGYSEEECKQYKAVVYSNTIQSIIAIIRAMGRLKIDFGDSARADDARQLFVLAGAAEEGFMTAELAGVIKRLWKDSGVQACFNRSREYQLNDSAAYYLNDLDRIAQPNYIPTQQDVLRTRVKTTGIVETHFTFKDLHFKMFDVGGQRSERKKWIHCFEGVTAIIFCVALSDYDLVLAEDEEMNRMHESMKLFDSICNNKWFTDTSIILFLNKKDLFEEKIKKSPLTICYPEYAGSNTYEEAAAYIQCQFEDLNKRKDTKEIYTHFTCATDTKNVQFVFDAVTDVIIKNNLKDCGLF
JMJD2E inh: blocks human JMJD2E demethylase activity. 1.6% of 230,000 active. Potency, µM (titrated, usually from 57.1 µM), for inactives: top-dose activity change, negative = inhibition, most hits filed as inhibitors. JMJD2E catalytic domain, FDH-coupled NADH fluorescence (FDH is formaldehyde dehydrogenase). B2RXH2; active = well fitted inhibition curve with a large enough effect, not every such curve was filed as active; inconclusive = small, poorly fitted or top-dose-only effect, or another doubt; inactive = no such curve, though single readings can be large or run the other way;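 also: potency is read from the fitted curve at half-maximal effect; 0% = wells with enzyme and -100% = buffer wells without enzyme; nearly all actives have a fitted effect of over 50% in size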
Coupling enz: counter-screen for Giardia aldolase inhibitors: coupling enzyme system; coupling enzyme system counterscreen, AmpLite Red fluorescence; activity change, negative = inhibition, % at 58.2 µM, hits read low; 0.67% of 290,000 active; in the data active = activity change below about -30%
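Coupling enzymes only (glyceraldehyde-3-phosphate) + compound, at 57.5 uM final, 10 min RT; add substrate/coupling/AmpLite Red mix, 20 min RT; fluorescence ex 525/em 598 nm. Actives flag coupling-system interference.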
Numbers without * were called inactive; u = inconclusive; x = not tested or not shown; ! = a repeat was not active; [ ] = dose if it differs, or a comment. Unless noted, calls follow the shape of the dose curve; as a rule, active = well fitted curve in the direction sought with a large enough effect; inconclusive = small, poorly fitted or top-dose-only effect, or another doubt; inactive = no such curve, though single readings can be large; an effect the other way counts as inactive or inconclusive. Unless noted, % is scaled to controls: 0 for no effect and ±100 for the full control effect.

SMILES	NPSR antagonist	ALDH1A1 inh	Sfp PPTase inh	RGS12 GoLoco inh	JMJD2E inh	Coupling enz
COc1cc(C2C3=C(CC(c4ccco4)CC3=O)Nc3ccccc3N2C(C)=O)cc(OC)c1OC (stereo not drawn)	-6.3%[46.1 µM]	-11.9%	17.8µM*	-2.7%	u	-9.9
COc1ccccc1N1CCN(S(=O)(=O)c2cn(C)nc2C)CC1	x	x	10.3%	x	x	x
Cc1ccc(S(=O)(=O)/N=C2/C=C(Sc3ncn[nH]3)C(=O)c3ccccc32)c(C)c1	-33.4%	12.6µM*	3.55µM*	-27.2%	8.91µM*	-62.7*
Cc1ccc(NC(=O)C(C)S)cc1 (stereo not drawn)	-2.0%	x	39.8µM*	-10.9%	-11.6%	-0.9
CSC(=Nc1ccc(Cl)cc1)N[n+]1ccccc1	7.1%	6.8%	-4.4%	7.08µM*	-0.9%	-2.5
CCOC(=O)C1=C(C)N=c2s/c(=C\c3cccc(OCC(=O)O)c3)c(=O)n2C1c1ccccc1 (stereo not drawn)	x	x	-20.7%	x	x	11.9
O=C(CSc1ccccn1)N1CCc2ccccc21	12.3%	u	-21.9%	-9.9%	-13.0%	-4.9
Cc1ccc(/C=N/N=C2/NC(=O)C(CC(=O)N3CCOCC3)S2)cc1 (stereo not drawn)	6.6%	u	39.8µM*	10.8%	9.7%	1.7
CCSc1cnn(-c2ccccc2)c(=O)c1SCC	12.6µM*	u	8.5%	-1.6%	-1.8%	3.8
COCC(=O)c1[nH]c2ccccc2c1C	6.2%[46.1 µM]	7.94µM*	26.3%	10.0%	7.0%	-0.3
CCOc1ncccc1C(=O)Nc1cccc(Cl)c1Cl	-15.8%	-4.2%	17.3%	-1.3%	-2.8%	-0.5
COc1ccc(CCN2C(=O)CC(Nc3ccc(N4CCOCC4)cc3)C2=O)cc1OC (stereo not drawn)	-24.0%[46.1 µM]	u	-2.7%	-22.0%	u	4.1
O=C(COC(=O)/C=C/C(=O)OCC(=O)Nc1ccccc1F)Nc1ccccc1F	-12.6%[7.67 µM]	x	0.6%	-0.6%	1.8%	1.6
Cc1cc(C)n2c(Nc3ccc4c(c3)OCCO4)c(-c3ccc(C)o3)nc2n1	-23.4%[46.1 µM]	-1.8%	31.6µM*	0.6%	-7.3%	-4.9
CCn1c(=S)[nH]c2cc(S(=O)(=O)N3CCCCC3)ccc21	-5.7%[46.1 µM]	7.08µM*	-17.8%	-5.5%	-9.3%	-1.2
COc1ccc(CCNC(=O)c2coc3ccccc3c2=O)cc1OC	x	x	-0.7%	x	x	1.6
O=C(Oc1oc(-c2ccco2)nc1C=Nc1ccccc1)c1ccco1	-10.4%[46.1 µM]	u	11.2µM*	-2.1%	-0.6%	0.4
CSCCC(NC(=O)c1ccccc1Br)C(=O)N1CCCC(C(F)(F)F)C1 (stereo not drawn)	x	x	13.2%	x	x	x
Cc1ccc(N)c(Cl)c1	x	x	10.7%	x	x	-3.0
O=C(N/N=C/c1ccc(N2CCOCC2)s1)c1ccccc1Br	-28.5%	14.1µM*	35.5µM*	16.7%	-23.1%	-3.0
NC(=O)COC(=O)CNC(=O)c1cc(Cl)cc([N+](=O)[O-])c1	0.0%	0.7%	25.8%	3.1%	0.3%	-0.5
Cc1cc(C)cc(N(CC(=O)N2CCc3ccccc32)S(=O)(=O)c2c(C)noc2C)c1	-21.9%[46.1 µM]	8.91µM*	7.4%	2.0%	-4.5%	1.8
CCOC(=O)C(C(=O)OCC)C(C(=O)OCC)N1CCOCC1 (stereo not drawn)	u	28.2µM*	22.4µM*	14.1µM*	-9.1%	2.8
COc1ccc(C(=O)/C=C/c2ccccc2)c(O)c1	-34.1%	-10.3%	20µM*	1.2%	3.7%	0.3
O=C(CSc1nc(C2CC2)nc2sc3c(c12)CCCC3)NCc1ccco1	-3.5%[46.1 µM]	5.8%	-3.8%	-0.2%	-0.9%	-0.5
SMILES	NPSR antagonist	ALDH1A1 inh	Sfp PPTase inh	RGS12 GoLoco inh	JMJD2E inh	Coupling enz
O=C(CSc1nnc(-c2ccco2)n1Cc1ccccc1)c1ccc(F)cc1	-7.4%[46.1 µM]	3.98µM*	u	147.0%	-6.1%	-0.1
CNc1sc(C(=O)c2ccccc2F)c(N)c1-c1nc2ccccc2s1	3.98µM*	u	-30.0%	4.7%	6.8%	-3.8
CCc1nnc(NC(=O)CN2CCN(Cc3cccc(OC)c3)CC2)s1	x	x	-4.4%	x	x	0.9
Cc1ccc(C)c(S(=O)(=O)N/N=C/c2cccnc2)c1	2.5%	8.91µM*	-9.2%	-2.5%	0.5%	-4.0
O=C(N/N=C/c1ccc(COc2ccc(Br)cc2)o1)c1ccco1	31.7%	-1.2%	30.9%	4.5%	13.0%	-0.2
Cc1cccc(C)c1NC(=O)CSc1nc(C)c(CC(=O)c2ccc(Br)cc2)c(C)c1C#N	u	13.7%	-16.5%	8.6%	6.3%	8.1
Cc1c2ccccc2cc[n+]1CCCS(=O)(=O)[O-]	7.4%	u	20.3%	-1.7%	u	-0.4
N=C(N)SCc1nc2ccccc2c(=O)n1-c1ccccc1	33.7%	u	50.1µM*	54.9%	u	-13.9
CCCCOC(=O)C1CN(c2ccccc2)N=C1C(=O)OCC (stereo not drawn)	-9.5%	-1.6%	-4.6%	-4.0%	1.2%	4.5
C=CCn1c(O)c(C2=c3ccccc3=NC2=O)s/c1=N/c1nccs1	-11.6%[46.1 µM]	-8.1%	-2.5%	26.9%	-6.2%	1.6
Cc1c(Cc2ccccc2)sc(/N=C/c2ccc3ccccc3c2)c1C(N)=O	4.8%	u	-25.2%	40.8%	u	-2.1
Cc1c(Cl)c(C(=O)NNC(=S)Nc2ccc(F)cc2)nn1C	-3.6%	7.0%	13.0%	13.5%	20µM*	-0.9
O=C(C1=C(O)C(=O)N(CCOCCO)C1c1cccs1)c1cccs1 (stereo not drawn)	6.2%[46.1 µM]	2.24µM*	-21.0%	-3.3%	u	0.0
Cc1c(N(C)S(=O)(=O)c2cccc(C(=O)NC(C)C)c2)c(=O)n(-c2ccccc2)n1C	x	x	79.4µM*	x	x	0.2
CCN(CC)S(=O)(=O)c1cc(NS(=O)(=O)c2cc(Cl)ccc2Cl)ccc1C	-20.0%	15.8µM*	10.5%	2.7%	3.0%	5.3
Cc1ccc([N+](=O)[O-])cc1NC(=S)NC(=O)C(C)(C)C	-26.3%[46.1 µM]	4.47µM*	10.1%	-0.1%	2.4%	5.4
CCCCCCCC(O)CC(CC1CCCCC1)C(=O)NN (stereo not drawn)	13.4%	u	0.7%	-1.0%	1.7%	-0.1
COCc1cccc(C(=O)NC(c2ccccc2)c2ccccc2)c1	x	x	14.5%	x	x	1.2
O=[N+]([O-])c1ccccc1S(=O)(=O)n1nnc2ccccc21	16.5%	3.8%	u	-3.8%	0.2%	-2.7
